Experimental data as given in PubChem BioAssay (NCATS).
Records with an inconclusive call do not appear. Values without a mark were called inactive. Calls of active or inactive are those of the source. Calls follow the shape of the dose curve; as a rule, active = well fitted inhibition curve with a large enough effect; inconclusive = small, poorly fitted or top-dose-only effect; inactive = flat fitted curve, though single readings scatter.

Experiments:
[1] = test system: CRL-7250; assay: Cytotoxic Profiling of Annotated Libraries Using Quantitative High-Throughput Screening (AID 1296008); conditions: Five cell lines viability, CellTiter-Glo ATP luminescence, 48-72 h; max response: hits give low values; also: potency is read from the fitted curve at half-maximal effect; as to max response: % is scaled to controls: 0 for no effect and ±100 for the full control effect
Procedure, shortened: (§1)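 Cells exposed to compounds for 48 or 72 hr at 37 degrees Celsius. Viability read as ATP-coupled luminescence with CellTiter-Glo after 10 min at room temperature.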

[2] = test system: HEK293; assay: as above; conditions: Five cell lines viability, CellTiter-Glo ATP luminescence, 48-72 h; max response: hits give low values
Procedure, shortened: as §1

[3] = test system: HaCat; assay: as above; conditions: Five cell lines viability, CellTiter-Glo ATP luminescence, 48-72 h; max response: hits give low values
Procedure, shortened: as §1

[4] = test system: KB-3-1; assay: as above; conditions: Five cell lines viability, CellTiter-Glo ATP luminescence, 48-72 h; max response: hits give low values
Procedure, shortened: as §1

[5] = test system: NIH3T3; assay: as above; conditions: Five cell lines viability, CellTiter-Glo ATP luminescence, 48-72 h; max response: hits give low values
Procedure, shortened: as §1

[6] = test system: HACAT; assay: qHTS assay to identify novel small-molecules to repurpose for Merkel cell carcinoma treatment (AID 1296009); conditions: MCC and control cell lines, CellTiter-Glo viability, 72 h; at 44.8 µM (top of the series) unless noted
Procedure, shortened: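 CellTiter-Glo luminescence after 72 hr compound exposure at 37 degree celsius gave cell viability. Libraries NPC and MIPE were run as 8- and 11-point dose responses; RLUs normalized to DMSO (negative) and no-cell (cytotoxicity) controls.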
Also: nearly all actives have a fitted effect of over 60% in size.

Row | Compound | max response [1] [%] | max response [2] [%] | outcome [3] | max response [4] [%] | outcome [5] | outcome [6] | outcome [4] | max response [5] [%] | outcome [1] | Potency [2]
1 | COc1ccc(/C=C/C(=O)O[C@@H]2[C@@H](O[C@@H]3O[C@H](CO)[C@@H](O)[C@H](O)[C@H]3O)[C@@H](O)[C@H](O[C@H]3C4C=CO[C@@H](O[C@@H]5O[C@H](CO)[C@@H](O)[C@H](O)[C@H]5O)C4[C@@]4(CO)O[C@@H]34)O[C@H]2C)cc1 (some centres undefined) | -8.31 | -3.69 | inactive | -1.62 | inactive | inactive [at 9.27 µM] |  |  |  | 
2 | COc1cc(O)cc(O[C@@H]2O[C@H](CO)[C@@H](O[C@@H]3OC[C@](O)(CO)[C@H]3O)[C@H](O)[C@H]2O)c1OC | 2.5 | -4.25 | inactive |  |  | inactive [at 17.4 µM] | inactive | 2.33 |  | 
3 | COc1ccc(C(=O)CC(=O)O)c2c1C=CC(C)(C)O2 |  | -7.49 | inactive | 7.77 |  | inactive |  | -1.38 | inactive | 
4 | CC(C)(O)C1OC1C1=CC(=O)C2(C)OC2C1O (centres undefined) |  | -1.71 | inactive |  |  | inactive | inactive | 3.09 | inactive | 
5 | COc1cc(C)c(C(=O)OC2C(C)OC(OC3CCC(C)C4C3C=C(C)C3/C(C)=C\CC/C(C)=C/C5(C)C=C(C(=O)O)C(C)CC56OC(=O)/C(=C(\O)C34C)C6=O)C(O)C2O)c(OC)c1 (centres undefined) |  | -1.11 | inactive | -3.91 | inactive | inactive [at 9.27 µM] |  |  | inactive | 
6 | Cc1c(NC(=O)N2CCOCC2)ccc2c1c1ccccc1n2C(C)C |  | -7.57 | inactive | 3.33 |  | inactive |  | -1.53 | inactive | 
7 | CC1=C(CC/C(C)=C/C(=O)O)[C@@]2(C)CCCC(C)(C)C2CC1=O (some centres undefined) | -7.55 | -5.92 | inactive |  | inactive | inactive | inactive |  |  | 
8 | COc1ccccc1Oc1c(NS(=O)(=O)c2ccc(C)cn2)nc(-c2ccncc2)nc1OC | 3.94 | -4.09 | inactive |  |  | inactive | inactive | 0.566 |  | 
9 | CC1(C)C(=O)N2c3ccccc3C(O)(CC(C(=O)O)n3cnc4ccccc4c3=O)C2N1O (centres undefined) | 0.472 | -0.978 | inactive | 4.14 |  | inactive [at 17.4 µM] |  | 1.17 |  | 
10 | CC1(C)CC[C@]2(C(=O)O[C@@H]3O[C@H](CO)[C@@H](O)[C@H](O)[C@H]3O)CC[C@]3(C)C(=CCC4[C@@]5(C)C[C@@H](O)[C@H](O)[C@@](C)(CO)C5[C@H](O)C[C@]43C)C2C1 (some centres undefined) | -10.1 | -14.5 | inactive | -2.95 | inactive | inactive [at 17.4 µM] |  |  |  | 
11 | CCc1nnc(NS(=O)(=O)c2ccc(NC(=S)NC(=O)/C=C/c3ccc(F)cc3)cc2)s1 |  | -0.631 | inactive |  | inactive | inactive | inactive |  | inactive | 
12 | C=C1C(OC(C)=O)C(=O)C2C(C)(C)C(O)CCC2(C)C1CC(OC(C)=O)/C(C)=C/COC(C)=O (centres undefined) | -6.92 | -10.7 | inactive | 5.46 |  | inactive [at 17.4 µM] |  | -4.73 |  | 
13 | COc1cc(O[C@@H]2O[C@H](CO[C@H]3OC[C@](O)(CO)[C@H]3O)[C@@H](O)[C@H](O)[C@H]2O)cc(OC)c1O | -3.27 | 0.643 | inactive |  |  | inactive [at 17.4 µM] | inactive | -4.07 |  | 
14 | C=CC(C)(O)CC/C=C(\C)COC1O[C@H](CO)[C@@H](O)[C@H](O)[C@H]1O (some centres undefined) | -13.2 | 0.0631 | inactive | 1.01 |  | inactive |  | 3.77 |  | 
15 | C[C@@H]1O[C@@H](OC(=O)Cc2ccccc2)[C@H](O)[C@H](O)[C@H]1O | 2.73 | -2.15 | inactive | 6.7 | inactive | inactive |  |  |  | 
16 | C=C1CC2C3(C)C=CC(=O)OC(C)(C)C3CC(OC(C)=O)C2(C)C2C(=O)OC(C)C(=O)C12C (centres undefined) | -1.41 | -7.78 | inactive | 1.96 | inactive | inactive [at 17.4 µM] |  |  |  | 
17 | C=C[C@]1(C)C[C@@H](OC(=O)CSC2C[C@H]3CC[C@@H](C2)N3C)[C@]2(C)[C@H](C)CC[C@]3(CCC(=O)[C@H]32)[C@@H](C)[C@@H]1O (some centres undefined) | -0.484 |  | inactive | -17.7 | inactive | inactive |  |  |  | 1460 nM (active)

Row | Compound | max response [1] [%] | max response [2] [%] | outcome [3] | max response [4] [%] | outcome [5] | outcome [6] | outcome [4] | max response [5] [%] | outcome [1] | Potency [2]
18 | CC(=O)/C=C/C1(O)C(C)=CC(=O)CC1(C)C (centres undefined) | -1.97 | -3.4 | inactive | -2.68 | inactive | inactive |  |  |  | 
19 | COc1ccc2[nH]c(S(=O)Cc3ncc(C)c(OC)c3C)nc2c1 (centres undefined) | -15.2 | 3.04 | inactive | 6.01 | inactive | inactive |  |  |  | 
20 | C[C@@H]1O[C@@H](O[C@@H]2[C@@H](O)[C@H](O[C@H]3[C@H](O[C@H]4CC[C@@]5(C)C(CC[C@]6(C)C5CC=C5[C@@H]7CC(C)(C)CC[C@]7(C(=O)O[C@@H]7O[C@H](CO)[C@@H](O)[C@H](O)[C@H]7O)CC[C@]56C)C4(C)C)O[C@H](C(=O)O)[C@@H](O)[C@@H]3O)OC[C@H]2O)[C@H](O)[C@H](O)[C@H]1O (some centres undefined) | 2.65 | -0.54 | inactive |  | inactive | inactive [at 9.27 µM] | inactive |  |  | 
21 | C/C(=C\CO)CC/C=C(\C)C(=O)O[C@@H]1O[C@H](CO)[C@@H](O)[C@H](O)[C@H]1O | -4.11 | 1.04 | inactive |  |  | inactive | inactive | 1.84 |  | 
22 | CCOC(=O)C1=C(N)Oc2ccc(Cl)cc2C1C(C#N)C(=O)OCC (centres undefined) | 2.77 | 1.25 | inactive |  |  | inactive | inactive | -2.7 |  | 
23 | NC1Nc2ccccc2C1(N)CC1NC(=O)C(Cc2ccccc2)NC(=O)C(Cc2ccccc2)NC1=O (centres undefined) | -1.59 | -40.7 | inactive | 2.51 |  | inactive [at 17.4 µM] |  | 1.33 |  | 
24 | COC(=O)c1c(CC=C(C)C)c(OC2OC(CO)C(O)C(O)C2O)c2ccccc2c1OC1OC(CO)C(O)C(O)C1O (centres undefined) |  | -10.1 | inactive |  | inactive | inactive [at 17.4 µM] | inactive |  | inactive | 
25 | C=C1C[C@]23C[C@H]1CC[C@H]2[C@]1(C)CC[C@H](O)[C@@](C)(C(=O)O)[C@H]1[C@@H]3C(=O)O | -9.09 | 0.167 | inactive | -2.4 |  | inactive |  | 2.39 |  | 
26 | C/C(=C/CO)CC[C@H]1[C@]2(C)C[C@H](O)CC(C)(C)[C@H]2CC[C@]1(C)O | -3.5 | 4.37 | inactive | 3.57 |  | inactive |  | 3.86 |  | 
27 | O=C1OC(c2ccc(O)cc2)C(O)=C1Cc1ccccc1 (centres undefined) | 3.91 | 0.741 | inactive |  |  | inactive | inactive | 4.9 |  | 
28 | CC1=C2C[C@@]3(C)[C@@H](CCC[C@@H]3C)C[C@@]2(O)OC1=O |  | -2.55 | inactive | 8.04 | inactive | inactive |  |  | inactive | 
29 | CSCC1OC(n2cnc3c(=O)[nH]cnc32)C(O)C1O (centres undefined) | -7.17 | -2.06 | inactive | 2.69 | inactive | inactive |  |  |  | 
30 | CC1CC(=O)C2C(O)(C1)CC(O)C13OC1c1c(O)cccc1C(=O)C23O (centres undefined) |  | -12.4 | inactive | 3.15 | inactive | inactive |  |  | inactive | 
31 | OC[C@H]1O[C@@H](OC[C@H]2O[C@@H](OCc3ccccc3)[C@H](O)[C@@H](O)[C@@H]2O)[C@H](O)[C@@H](O)[C@@H]1O |  | -4.26 | inactive |  |  | inactive [at 17.4 µM] | inactive | -6.32 | inactive | 
32 | COC(=O)C(CC1(O)c2ccccc2N2C(=O)C(C)(C)N(O)C21)n1cnc2ccccc2c1=O (centres undefined) |  | 3.97 | inactive | 0.0146 |  | inactive [at 17.4 µM] |  | 2.61 | inactive | 
33 | Cc1occc(=O)c1O[C@@H]1O[C@H](COC(=O)CC(C)(O)CC(=O)O)[C@@H](O)[C@H](O)[C@H]1O (some centres undefined) |  | -5.53 | inactive |  | inactive | inactive [at 17.4 µM] | inactive |  | inactive | 
34 | CC(=O)O[C@H]1C[C@@H](O)C(C)(C)C2C[C@@H](OC(C)=O)[C@]3(C)C(CC[C@@]4(C)[C@H](c5ccoc5)OC(=O)[C@H]5O[C@]543)[C@]21C (some centres undefined) | -9.34 | -3.17 | inactive |  |  | inactive [at 17.4 µM] | inactive | 1.84 |  | 
